# Source: PubChem BioAssay
# Tau fluor cs – Counterscreen qHTS for Inhibitors of Tau Fibril Formation, Fluorescence Polarization. tau K18 P301L Alexa594 fluorescence, heparin fibrillization. AID 1463, 2008. Potency, µM (highest dose often 57.7 µM), without a hit: at the highest dose activity change, negative = decrease. hit rate 0.93% among 280,000; also: potency is read from the fitted curve at half-maximal effect; nearly all actives have a fitted effect of over 55% in size
#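 Human K18 P301L tau (15 uM unlabeled plus 0.24 uM Alexa 594-labeled, final) in 100 mM sodium acetate pH 7 was mixed with compound and 20 uM heparin and incubated 6 hr at 37 C.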
# FBPA coupling cs – qHTS Assay for Inhibitors of Fructose-1,6-bisphosphate Aldolase from Giardia Lamblia: Coupling assay counterscreen. activity change, negative = inhibition, % at 58.2 µM, hits read low. coupling enzyme system counterscreen, AmpLite Red fluorescence. hit rate 0.67% among 290,000; in the data active = activity change below about -30%
#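 Coupling enzymes only (glyceraldehyde-3-phosphate) + compound, at 57.5 uM final, 10 min RT; add substrate/coupling/AmpLite Red mix, 20 min RT; fluorescence ex 525/em 598 nm. Actives flag coupling-system interference.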
# Sfp PPTase inh – qHTS Assay for Inhibitors of Bacillus subtilis Sfp phosphopantetheinyl transferase (PPTase); 4'-phosphopantetheinyl transferase ffp (Bacillus subtilis), Q9F4F7; Potency, µM, for the others: largest response in the series, negative = inhibition, most hits filed as inhibitors; hit rate 3.5% among 310,000; Biochemical Sfp PPTase activity, qHTS;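 also: the enzyme is Sfp with the accession as filed and its product quenches rhodamine fluorescence; potency is read from the fitted curve at half-maximal effect; 0% = enzyme reaction without inhibitor and -100% = no enzyme wells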
#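 Buffer: 50 mM Hepes-Na pH 7.6, 10 mM MgCl2, 0.01% Nonidet P-40, 0.01% BSA. Enzyme 15 nM, pre-exposed to compound 15 min; substrates then added and fluorescence change tracked over 30 min.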
# Tau fibril ThT – qHTS for Inhibitors of Tau Fibril Formation, Thioflavin T Binding. Microtubule-associated protein tau (Homo sapiens), P10636. recombinant tau K18 P301L (four-repeat tau fragment), heparin-induced fibrillization, ThT fluorescence. Potency, µM (titrated, usually from 57.4 µM), for the others: at the top dose activity, negative = inhibition, actives largely listed as inhibitors. hit rate 2.1% among 270,000. AID 1460, 2008; also: potency is read from the fitted curve at half-maximal effect; nearly all actives have a fitted effect of over 55% in size
# Target sequence (P10636 561-689 P618L limits assumed): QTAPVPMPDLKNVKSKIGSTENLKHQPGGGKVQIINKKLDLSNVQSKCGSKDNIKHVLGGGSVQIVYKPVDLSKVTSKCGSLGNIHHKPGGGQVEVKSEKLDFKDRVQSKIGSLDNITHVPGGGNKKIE
#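 Recombinant human tau K18 fragment […] carrying P301L, 15 uM unlabeled plus 0.24 uM Alexa 594-labeled, was fibrillized with 20 uM heparin in 100 mM sodium acetate pH 7 for 6 hr at 37 C; 30 uM ThT fluorescence read after 1 hr.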
# Tau FP inhib – qHTS for Inhibitors of Tau Fibril Formation, Fluorescence Polarization | AID 1468, 2008 | Potency, µM (highest dose often 57.7 µM), inactives show at the highest dose activity, negative = inhibition, hits mostly inhibitors | hit rate 0.39% among 280,000 | K18 P301L tau heparin fibrillization, Alexa594 FP, 6 h | Microtubule-associated protein tau (Homo sapiens), P10636; also: potency is read from the fitted curve at half-maximal effect; nearly all actives have a fitted effect of over 55% in size
#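 Read-out: fluorescence polarization of Alexa 594-labeled tau (0.24 uM), 555 nm excitation, 632 nm emission. Mixtures held 15 uM unlabeled K18 P301L, compound and 20 uM heparin, pH 7 acetate buffer, incubated 6 hr at 37 C.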
# Active calls of the source: *; ? = inconclusive; / = no result given; ! = repeats disagree; [ ] = dose if it differs, or a comment. Only some compounds are listed: those with a hit (about 5.2% of all), similar ones and a draw of the others. Unless noted, calls follow the shape of the dose curve; as a rule, active = well fitted curve in the direction sought with a large enough effect; inconclusive = small, poorly fitted or top-dose-only effect, or another doubt; inactive = no such curve, though single readings can be large; an effect the other way counts as inactive or inconclusive. Unless noted, % is scaled to controls: 0 for no effect and ±100 for the full control effect.
SMILES,Tau fluor cs,FBPA coupling cs,Sfp PPTase inh,Tau fibril ThT,Tau FP inhib
CC1=CC(=C2C(=O)c3ccccc3C2=O)C=C(C)N1Cc1ccco1,-11.4%,-5.1,44.7µM*,17.8µM*,7.2%
CC1CCCCN1S(=O)(=O)c1ccc(C(=O)Nc2ccccc2-c2nc3ccccc3s2)cc1 (stereo not given),-0.2%,1.6,3.5%,10.0%,7.4%
COc1cc(C(=S)N2CCCCC2)ccc1OCC(=O)Nc1ccccc1Cl,-25.7%,-0.6,15.9%,?,-1.4%
O=S(=O)(/N=C(/Nc1ccccc1F)c1ccccc1)c1ccccc1,-0.7%,3.3,12.5%,4.2%,2.8%
Cc1c(Cl)cccc1NC(=O)C(=O)NCCc1csc(-c2ccc(C(F)(F)F)cc2)n1,-25.3%,/,/,-14.0%,-12.4%
COc1cc(-c2nnc(-c3cc(OC)c(OC)c(OC)c3)o2)cc(OC)c1OC,-0.4%,-0.9,17.2%,1.0%,-3.3%
Cc1ccc(C(=O)NNc2c3ccccc3nc3ccccc23)cc1,11.2µM*[quencher],-8.0,25.1µM*,3.16µM*,?
Cc1sc2nc(CSc3nnnn3-c3ccc(Cl)cc3)[nH]c(=O)c2c1C,-15.9%,1.2,79.4µM*,?,-1.7%
Cc1ccc(N=N/C(=C\O)C(=O)c2ccncc2)cc1,-25.0%,1.2,-3.8%,28.2µM*,-2.5%
CCCN1CCC(=O)N(C(CSc2ccc(Br)cc2)c2ccccc2)CC1 (stereo not given),/,11.8,11.4%,/,/
FC(F)(F)c1cnc(Sc2nc3nccc(-c4ccc(Cl)cc4)n3n2)c(Cl)c1,-11.4%,-55.4*,4.9%,1.0%,-0.6%
CCN1CCN(C(=S)c2ccc(SC)cc2)CC1,-11.1%,2.5,28.2µM*,-13.9%,-4.8%
COc1ccc(C)cc1-n1nnc(-c2nc(-c3ccccc3Cl)no2)c1N,?,/,/,1.2%,-14.7%
Cc1ccc(CN(Cc2ccccc2)C(=S)NCC(=O)NCc2cccnc2)o1,-1.0%,-0.7,25.1µM*,-5.5%,3.8%
c1n[nH]c(NC2=NCCC2)n1,4.8%,2.6,44.7µM*,-2.9%,-0.3%
CC(C)(C)NS(=O)(=O)c1ccc2[nH]c3c(c2c1)CCCCC3,/,5.9,6.6%,/,/
O=C(N/N=C/C(Br)=C/c1ccccc1)c1cccs1,?,0.1,56.2µM*,-0.8%,?
COc1cc(/C=C2\SC(=Nc3ccccc3OC)NC2=O)ccc1O,/,2.7,9.4%,/,/
CSc1ccccc1NC(=O)CN(C)CC(=O)NCc1ccccc1,-8.3%,2.7,-0.7%,-1.5%,-3.9%
O=C(O)c1cccnc1C(=O)O,-18.7%,-63.5*,89.1µM*!,-15.4%,?
COc1ccc(NC(=O)N/C=C/c2ccco2)cc1,-28.1%,-3.3,50.1µM*,?,-13.5%
Oc1ccccc1N=Nc1nc(-c2ccccc2)c(-c2ccccc2)[nH]1,11.2µM*[quencher],-1.4,3.3%,4.47µM*,-5.5%
COC(=O)c1ccc(Nc2nc(-c3ccc(C)cc3)nc3ccccc23)cc1,?,/,/,-16.7%,3.55µM*
O=C1CC(c2ccc3c(c2)OCO3)c2cc(O)ccc2O1 (stereo not given),-17.3%[81.3 µM],-0.4,89.1µM*,?,0.9%[81.3 µM]
Cc1ccccc1Cc1c(C)nc2nc(SCC(=O)NCc3ccco3)nn2c1C,-0.1%,0.1,-25.2%,-7.4%,-1.0%
SMILES,Tau fluor cs,FBPA coupling cs,Sfp PPTase inh,Tau fibril ThT,Tau FP inhib
COC(=O)c1ccc(C2Nc3ccc(/C(C)=N/NC(=O)C(OC)c4ccccc4)cc3C3C=CCC32)cc1 (stereo not given),-24.5%,/,?,?,-5.6%
Cc1ccc(N=Cc2nc(-c3ccc(C)cc3)oc2O)cc1,-17.5%,-0.9,0.1%,?,-8.7%
O=C(NC(=S)NNC(=O)c1ccc(Cl)cc1Cl)c1cccnc1,-3.2%,-5.5,44.7µM*,?,-4.5%
COC(=O)c1ccc(NC(=O)CSc2ncc3c(n2)-c2cc(Cl)ccc2N(Cc2ccccc2)S3(=O)=O)cc1,?,/,/,8.2%,15.8µM*
Cc1cc(=O)n2nc(N3CCC(C(=O)Nc4ccc(Br)c(C)c4)CC3)sc2n1,-25.1%,/,/,?,-3.7%
O=C(CSc1nnc(-c2cccnc2)n1Cc1ccco1)N1c2ccccc2Sc2ccccc21,-5.3%,1.6,3.55µM*,?,5.8%
COC(=O)Cc1c(C)nc2nc(-c3ccco3)[nH]n2c1=O,-7.1%,-2.7,56.2µM*,3.1%,-1.5%
Cc1cc(N2CCN(C)CC2)nc2ccc(NC(=O)Nc3ccccc3Cl)cc12,14.1µM*[quencher],/,/,14.1µM*,?
Cc1ccc(-c2csc(NC(=O)c3cc([N+](=O)[O-])ccc3N3CCOCC3)n2)cc1,-12.2%,-1.7,-2.3%,-3.0%,4.0%
CCN1CCN(C(=O)c2ccc3c(c2)N(Cc2c(F)cccc2Cl)C(=O)c2ccccc2S3)CC1,-8.1%,/,/,-6.7%,3.3%
COc1ccc(NC(=S)N2CCN(C(=O)c3ccco3)CC2)c(OC)c1,-3.2%,0.7,39.8µM*,-4.3%,3.6%
O=C(O)CCC(=O)Nc1sc2c(c1C(=O)NC1CCCC1)CCCC2,/,/,13.6%,/,/
CCN=c1scc(C)n1/N=C/c1ccc(O)c(O)c1O,?,-36.6*,8.91µM*,11.2µM*,22.4µM*
COc1cccc(C(=O)CSc2nccn2C)c1,/,-0.3,56.2µM*,/,/
COc1ccc(/C([O-])=C(/C(=S)Nc2ccc(C)c(C)c2)n2c[n+](C)c3ccccc32)cc1OC,-13.0%,2.6,44.7µM*,-11.8%,4.2%
Nc1c(Br)cc2oc(-c3ccccc3)nc2c1Br,-2.2%,-4.3,9.3%,-10.9%,0.1%
COc1ccc(-c2nc3ccccc3nc2-c2ccc(OC)c(OC)c2)cc1OC,/,0.3,4.6%,/,/
Cc1oc(-c2ccc3c(c2)OCCO3)cc1C(=O)NC(Cc1ccccc1)C(=O)O (stereo not given),-13.1%,7.3,22.4µM*,?,-7.3%
O=C1c2[nH]nc(-c3ccc(Br)cc3)c2C(c2cccc(O)c2)N1c1ccc(Cl)cc1 (stereo not given),?,/,/,9.5%,12.6µM*
COc1ccc(C2NCCc3c2[nH]c2ccccc32)cc1COc1ccc(F)cc1 (stereo not given),-12.9%,-4.5,44.7µM*,?,3.8%
CC(C)(C)c1cc[n+](/C(C(=S)NC2CC2)=C(/[O-])c2ccc(Cl)s2)cc1,-18.0%,-43.9*,56.2µM*,?,-2.1%
S=C(Nc1ccc2nsnc2c1)N1CCCCC1,-15.2%,-28.8,?,?,?
Cc1[nH]n(-c2ccccc2)c(=O)c1/C=N/N1CCOCC1,-6.3%,-3.7,0.3%,-11.1%,-1.2%
O=[N+]([O-])c1ccccc1/C=C/C=N/N1CCCCC1,-10.9%,-1.2,18.9%,?,-0.7%
